Test results: PubChem BioAssay
Values without a mark were called inactive. No rule for the calls is given here.

biological target: Pantothenate synthetase (Mycobacterium tuberculosis (strain ATCC 25618 / H37Rv)) (UniProt P9WIL5); experiment: Coupled enzyme confirmation of inhibitors against recombinant Mtb PanC (AID 375); details: coupled enzyme assay; at 10 µM, active compounds read high;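 also: 0% = full reaction with vehicle and 100% = no enzyme background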
Sequence (P9WIL5 whole entry, looked up): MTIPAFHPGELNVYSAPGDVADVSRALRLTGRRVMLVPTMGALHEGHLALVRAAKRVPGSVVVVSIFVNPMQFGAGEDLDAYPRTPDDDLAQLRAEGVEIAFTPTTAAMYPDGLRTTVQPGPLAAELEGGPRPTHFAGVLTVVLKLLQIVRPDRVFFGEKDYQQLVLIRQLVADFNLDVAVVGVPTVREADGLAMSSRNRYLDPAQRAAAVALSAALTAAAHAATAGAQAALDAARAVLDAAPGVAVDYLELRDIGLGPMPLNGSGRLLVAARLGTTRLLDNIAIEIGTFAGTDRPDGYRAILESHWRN

In order of rising inhibition:
1. Cc1cc(C)n(CC(=O)O)n1  0%
2. CC[C@H]1CN2CCc3cc(OC)c(OC)cc3[C@@H]2C[C@@H]1C[C@H]1NCCc2cc(OC)c(OC)cc21  0%
3. Cc1ccc2nc(NC(=O)CN(C)S(=O)(=O)c3cccc4nsnc34)sc2c1  0%
4. C=CCn1c(N)c(C(=O)NCCC2=CCCCC2)sc1=S  0%
5. CC1=C(C(N)=O)C(c2ccncc2)n2nc(-c3ccccc3Cl)nc2N1 (stereo not given)  0%
6. CC(C)c1cc(C(=O)NCc2ccco2)no1  0%
7. CCCCOCCCNC(=O)c1ccc(NC(C)=O)cc1  0%
8. COc1cc(-c2nc(-c3cccc(C(F)(F)F)c3)no2)cc(OC)c1OC  0%
9. O=C(CN(Cc1ccc2c(c1)OCO2)C(=O)CNS(=O)(=O)c1ccccc1)NCc1ccco1  0%
10. Cn1c(=O)[nH]c(=O)c2c1ncn2CCN1CCOCC1  0%
11. O=C(/C=C/c1ccccc1)c1ccccc1  0%
12. Cc1cc(O)c(C(C)C)cc1N=C1CSC(=O)N1  0%
13. CC1CCCC(C(=O)OCc2ccccc2)N1 (stereo not given)  0%
14. CC(OC(=O)c1cccc(NS(C)(=O)=O)c1)C(=O)Nc1ccc(N2CCOCC2)cc1 (stereo not given)  0%
15. CC(C)=CC/C=C1\CCC(C(=O)O)C(C(=O)O)C1 (stereo not given)  0%
16. CCC(Sc1ncccc1C(=O)O)C(=O)N1CCCC1 (stereo not given)  0%
17. O=C(Cn1nnc(-c2ccncc2)n1)Nc1ccc2c(c1)CCC2  0%
18. Cn1c(SCc2c(F)cccc2Cl)nnc1-c1cccs1  0%
19. CC1(C)NC(=O)N(CNc2cc(Cl)ccc2Cl)C1=O  0%
20. Cn1c(=O)[nH]c(=O)c2c1nc(N1CCOCC1)n2CC(O)COc1ccc2ccccc2c1 (stereo not given)  0%
21. COc1ccc(S(=O)(=O)N2CCN(CC(=O)Nc3ccc(C)c(F)c3)CC2)cc1  0%
22. Cc1cc(C)c(NC(=O)CSc2nc3c(c(=O)n2C)SC(C)C3)c(C)c1 (stereo not given)  0%
23. Cc1cc(Cl)c(S(=O)(=O)Nc2ccc3c(c2)OCCO3)cc1OCC(N)=O  0%
24. COc1ccc2c(C(F)(F)F)cc(=O)oc2c1C  1%
25. Cc1nn(-c2ccccc2)c2c1C(c1c(C)[nH]c(C#N)c1C)C(C#N)=C(N)O2 (stereo not given)  1%
26. CCN1CCN(C(=O)c2cn(CCOC)c(=O)c3c2c2ccccc2n3C)CC1  1%
27. Cc1ccccc1NC(=O)C1CCCN(S(=O)(=O)c2cnc[nH]2)C1 (stereo not given)  2%
28. Cc1cc2c(nn1)CCC/C2=N\O  2%
29. COc1ccc(-c2nnc3ccc(SC(C(C)=O)C(C)=O)nn23)cc1OC  2%
30. COc1ccc(/C(O)=C2/C(=O)C(=O)N(CCCN(C)C)C2c2ccc(Cl)cc2)cc1OC (stereo not given)  3%
31. CCc1nnc(-n2nc(C)cc2-c2ccccc2)n1N  3%
32. CCSc1nnc(NC(=O)CCNS(=O)(=O)c2cc(Br)cnc2N)s1  3%
33. COc1ccc(CCNC(=O)c2cnn3ccccc23)c(OC)c1OC  4%
34. CCNc1oc(COc2cccc(C)c2)nc1C#N  5%
35. Cc1nc2nc(Cc3ccccc3)[nH]n2c(=O)c1Cc1ccccc1  5%
36. Cc1ccc(NC(=O)CSc2nnc(Cc3cccn3C)n2-c2ccc(F)cc2)cc1  6%
37. Cc1ccc(C(=O)N2CCN(C(=O)c3ccc(C)c(C)c3)C(C)C2)cc1C (stereo not given)  7%
38. O=C(O)CCC1(C(=O)O)OCCc2ccccc21 (stereo not given)  8%
39. O=C(Cn1ccc2ccccc2c1=O)NCCC(=O)N1CCN(C(=O)c2ccco2)CC1  9%
40. O=C(Nc1nnc(N2CCCCCC2)s1)c1cc(-c2ccc(Br)cc2)on1  12%
